Assay results taken from PubChem BioAssay.
For some assays here: Entries with a potency or affinity are not part of this list. Calls of active or inactive are those of the source. Unless noted, the rule behind the calls is not given here.

Assays:
[1] = antimalarial activity against Dd2 strain (AID 2302;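 active = growth inhibition above 50% at the single 2 µM test dose, taken to imply half-maximal potency below 2 µM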;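 note: 0% = DMSO untreated growth and 100% = chloroquine plus artemisinin killed control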); conditions: P. falciparum Dd2 in RBCs, LDH growth readout, 72 h; at 2 µM; active compounds read high
[2] = HepG2 cytotoxicity, primary screen, cytotoxicity control for P. falciparum antimalarial project, cell-based, ATP luminescence (AID 2303;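 active = inhibition above 50%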;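 note: 0% = DMSO wells and 100% = digitonin-killed cells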); conditions: HepG2 viability, 24-48 h, at 10 µM, active compounds read high
[3] = biological target: L-lactate dehydrogenase (Plasmodium falciparum (isolate CDC / Honduras)) (UniProt Q27743); test: PfLDH activity inhibition – cell lysate, 3D7 strain, counter-screen for P. falciparum growth inhibition project (AID 2304);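 note: 0% = vehicle and 100% = reference inhibitor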; conditions: P. falciparum 3D7 crude extract, LDH APAD/NBT absorbance; at 2 µM; active compounds read high
[4] = inhibition of 3D7 malaria parasite growth – strain 3D7 (AID 2306);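 note: 0% = DMSO wells and 100% = chloroquine plus artemisinin control wells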; conditions: P. falciparum 3D7 erythrocytic growth, LDH absorbance, 72 h; at 2 µM; active compounds read high
[5] = biological target: Calcium-dependent protein kinase 1 (Plasmodium falciparum (isolate 3D7)) (UniProt P62344); test: PfCDPK1 kinase inhibitors, biochemical, TCAMS library (AID 1159585; cut-off not given, nearly all actives have IC50 up to about 0.98 µM;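 note: inhibitors leave more ATP so luminescence rises with inhibition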); conditions: recombinant PfCDPK1, Kinase-Glo ATP depletion luminescence
[6] = biological target: Plasmodium falciparum protein kinase 6 (PK6, PF3D7_1337100) (UniProt Q8IDW1); test: PfPK6 kinase inhibitors, biochemical, TCAMS library (AID 1159586); conditions: recombinant PfPK6, Kinase-Glo ATP depletion luminescence
[7] = biological target: Protein kinase 7 (PK7), Plasmodium falciparum 3D7 (PF3D7_0213400) (UniProt Q7YTF7); test: inhibition of Plasmodium PK7 catalytic activity – biochemical, TCAMS antimalarial set, Kinase-Glo luminescence (AID 1159587); conditions: recombinant PfPK7, Kinase-Glo ATP depletion luminescence
[8] = biological target: Calcium-dependent protein kinase 4 (Plasmodium falciparum (isolate 3D7)) (UniProt Q8IBS5); test: PfCDPK4 kinase inhibitors, biochemical, TCAMS library (AID 1159588; cut-off not given, nearly all actives have IC50 up to about 0.91 µM); conditions: recombinant PfCDPK4, Kinase-Glo ATP depletion luminescence
Chain of Calcium-dependent protein kinase 4 (Plasmodium falciparum (isolate 3D7)) (Q8IBS5 whole entry, looked up): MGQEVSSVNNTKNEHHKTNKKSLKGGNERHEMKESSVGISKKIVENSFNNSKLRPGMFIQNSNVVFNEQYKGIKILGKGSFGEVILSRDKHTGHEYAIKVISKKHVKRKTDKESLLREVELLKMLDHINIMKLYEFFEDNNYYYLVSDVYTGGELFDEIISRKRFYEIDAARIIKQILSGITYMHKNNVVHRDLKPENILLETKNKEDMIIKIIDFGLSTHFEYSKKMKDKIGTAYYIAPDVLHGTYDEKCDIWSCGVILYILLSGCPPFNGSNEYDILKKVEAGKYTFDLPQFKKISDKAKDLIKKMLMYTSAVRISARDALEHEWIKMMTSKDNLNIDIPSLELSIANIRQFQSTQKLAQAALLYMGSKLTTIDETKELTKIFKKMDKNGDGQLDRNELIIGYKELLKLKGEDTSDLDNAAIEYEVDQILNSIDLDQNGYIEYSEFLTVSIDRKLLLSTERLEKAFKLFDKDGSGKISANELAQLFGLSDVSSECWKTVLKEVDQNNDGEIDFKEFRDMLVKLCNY

Chain of Calcium-dependent protein kinase 1 (Plasmodium falciparum (isolate 3D7)) (P62344 whole entry, looked up): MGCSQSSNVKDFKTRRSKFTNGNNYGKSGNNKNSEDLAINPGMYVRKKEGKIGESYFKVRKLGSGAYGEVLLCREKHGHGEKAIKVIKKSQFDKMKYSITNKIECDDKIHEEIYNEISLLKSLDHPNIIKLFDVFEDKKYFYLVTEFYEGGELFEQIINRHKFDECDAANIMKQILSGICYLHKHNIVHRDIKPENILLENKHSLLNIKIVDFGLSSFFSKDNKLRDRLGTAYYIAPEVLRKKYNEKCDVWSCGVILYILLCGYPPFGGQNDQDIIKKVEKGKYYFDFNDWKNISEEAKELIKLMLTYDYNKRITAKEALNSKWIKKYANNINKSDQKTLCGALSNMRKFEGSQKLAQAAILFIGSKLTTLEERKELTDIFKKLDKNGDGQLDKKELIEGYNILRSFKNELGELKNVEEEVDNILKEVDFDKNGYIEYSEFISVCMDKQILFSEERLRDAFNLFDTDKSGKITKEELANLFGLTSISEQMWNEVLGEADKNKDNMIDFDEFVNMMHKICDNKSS
Chain of Protein kinase 7 (PK7), Plasmodium falciparum 3D7 (PF3D7_0213400) (Q7YTF7 1-343): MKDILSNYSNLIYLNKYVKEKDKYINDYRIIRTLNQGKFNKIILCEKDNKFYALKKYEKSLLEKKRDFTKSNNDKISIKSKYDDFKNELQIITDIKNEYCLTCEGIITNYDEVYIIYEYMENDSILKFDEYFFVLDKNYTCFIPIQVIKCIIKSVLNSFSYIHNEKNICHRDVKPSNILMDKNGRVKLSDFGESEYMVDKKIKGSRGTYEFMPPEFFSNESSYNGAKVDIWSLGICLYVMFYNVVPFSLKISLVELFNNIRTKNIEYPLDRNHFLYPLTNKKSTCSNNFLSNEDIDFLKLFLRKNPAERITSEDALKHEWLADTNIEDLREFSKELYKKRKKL
Chain of L-lactate dehydrogenase (Plasmodium falciparum (isolate CDC / Honduras)) (Q27743 whole entry, looked up): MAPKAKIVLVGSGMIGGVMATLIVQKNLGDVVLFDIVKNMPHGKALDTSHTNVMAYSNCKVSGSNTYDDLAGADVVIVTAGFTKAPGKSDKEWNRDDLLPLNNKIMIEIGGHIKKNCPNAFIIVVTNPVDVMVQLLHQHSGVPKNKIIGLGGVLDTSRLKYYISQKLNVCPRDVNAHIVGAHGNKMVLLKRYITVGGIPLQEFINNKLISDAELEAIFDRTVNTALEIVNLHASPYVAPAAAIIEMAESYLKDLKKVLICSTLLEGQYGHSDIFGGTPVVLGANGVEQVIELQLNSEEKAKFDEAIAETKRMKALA
Chain of Plasmodium falciparum protein kinase 6 (PK6, PF3D7_1337100) (Q8IDW1 1-305): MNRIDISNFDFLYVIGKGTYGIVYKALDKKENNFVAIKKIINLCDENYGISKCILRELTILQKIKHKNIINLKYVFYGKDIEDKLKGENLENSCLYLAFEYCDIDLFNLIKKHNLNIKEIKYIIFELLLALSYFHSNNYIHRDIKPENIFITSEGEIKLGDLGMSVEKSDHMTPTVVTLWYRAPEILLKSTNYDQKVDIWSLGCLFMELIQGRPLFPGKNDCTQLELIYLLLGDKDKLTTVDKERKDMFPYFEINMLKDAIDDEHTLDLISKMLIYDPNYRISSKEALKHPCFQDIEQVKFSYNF

SMILES	growth inhibition [1]	inhibition [2]	inhibition [3]	growth inhibition [4]	outcome [5]	outcome [6]	outcome [7]	outcome [8]
COc1cc(C(=O)NC2CCN(Cc3ccccc3)CC2)ccc1-c1nc2c(Cl)cc(C(F)(F)F)cc2[nH]1	56% (active)	7% (inactive)	1% (inactive)	103% (active)	inactive	inactive	inactive	inactive
Cc1cc(NN=Cc2ccccc2Cl)c2cc(F)ccc2n1	4% (inactive)	5% (inactive)	-2% (inactive)	101% (active)	inactive	inactive	inactive	inactive
O=c1cc(NCCC(CNCc2cc3ccccc3o2)NCc2cc(Br)cc(Br)c2)[nH]c2ccccc12 (stereo not given)	94% (active)	6% (inactive)	2% (inactive)	100% (active)	inactive	inactive	inactive	inactive
Cc1cc(-c2cccc(CNC3CCN(C)CC3)c2)ccc1S(=O)(=O)NCCN1CCCC1	0% (inactive)	18% (inactive)	0% (inactive)	100% (active)	inactive	inactive	inactive	inactive
Cc1[nH]c2ccc(-c3ccc(N(C)C)cc3)cc2c(=O)c1Cl	96% (active)	-1% (inactive)	5% (inactive)	97% (active)	inactive	inactive	inactive	inactive
Cc1cc(C2CCN(CCCCNC(=O)c3ccc(-c4ccc(C(F)(F)F)cc4)cc3)CC2)c(C)cc1OCCOC1CCCCO1 (stereo not given)	5% (inactive)	30% (inactive)	-7% (inactive)	95% (active)	inactive	inactive	inactive	inactive
COc1cc(CCCON2C(N)=NC(N)=NC2(C)C)cc(OC)c1OC	94% (active)	68% (active)	-2% (inactive)	98% (active)	inactive	inactive	inactive	inactive
Cc1cc(F)ccc1Nc1nc(N(C)c2ccccc2)c2cc(OCCN(C)C)ccc2n1	55% (active)	37% (inactive)	3% (inactive)	94% (active)	inactive	inactive	inactive	inactive
Cc1cc(CNCCCCCNCc2cccc([N+](=O)[O-])c2)ccc1O	-2% (inactive)	14% (inactive)	0% (inactive)	98% (active)	inactive	inactive	inactive	inactive
COc1ccc(C)c(Nc2ccnc(Nc3cccc(-c4nc5ccccc5[nH]4)c3)n2)c1	35% (inactive)	27% (inactive)	-1% (inactive)	98% (active)	inactive	inactive	inactive	inactive
CN(CCN)Cc1cccc(-c2ccc(-c3nc4ccc(C(F)(F)F)cc4[nH]3)s2)c1	92% (active)	27% (inactive)	5% (inactive)	100% (active)	inactive	inactive	inactive	inactive
COc1ccc(C=CC(=O)Nc2ccc(N3CCCC3)cc2)cc1	9% (inactive)	-1% (inactive)	-1% (inactive)	81% (active)	inactive	inactive	inactive	inactive
CNc1ccc(CNCc2ccc(-c3ccc(-c4nc5c(C)cccc5[nH]4)s3)cc2)cc1	94% (active)	29% (inactive)	-5% (inactive)	101% (active)	inactive	inactive	inactive	inactive
O=C(Nc1ccc(OC(F)(F)F)cc1)NC1CCN(c2ccnc3ccccc23)CC1	40% (inactive)	40% (inactive)	-7% (inactive)	101% (active)	inactive	inactive	inactive	inactive
CCCC(=O)Nc1ccc(Cl)c(NC(=O)COc2cc(C)ccc2C(C)C)c1	67% (active)	2% (inactive)	0% (inactive)	87% (active)	inactive	inactive	inactive	inactive
COc1ccc(C(O)CNC(C)CCc2ccc(F)cc2)cc1C(F)(F)F (stereo not given)	98% (active)	92% (active)	3% (inactive)	99% (active)	inactive	inactive	inactive	inactive
CCc1cn2c3c(cc(C(=O)N[C@@H](Cc4ccccc4)[C@H](O)CNCc4ccc(C)cc4)cc13)N(C)S(=O)(=O)CC2	98% (active)	-4% (inactive)	5% (inactive)	99% (active)	inactive	inactive	inactive	inactive
COc1ccc(-c2cccc(NC(=O)c3ccc(F)cc3)c2)cc1CN1CCCN(C)CC1	35% (inactive)	26% (inactive)	2% (inactive)	101% (active)	inactive	inactive	inactive	inactive
CCCCN1CCN(Cc2cccc(NC(=O)c3ccc(Cl)c(Cl)c3)c2)CC1	24% (inactive)	21% (inactive)	1% (inactive)	88% (active)	inactive	inactive	inactive	inactive
COc1ccc2nccc([C@@H](O)CN3CCC(NCc4ccc5cccc(O)c5n4)CC3)c2n1	13% (inactive)	8% (inactive)	2% (inactive)	94% (active)	inactive	inactive	inactive	inactive

SMILES	growth inhibition [1]	inhibition [2]	inhibition [3]	growth inhibition [4]	outcome [5]	outcome [6]	outcome [7]	outcome [8]
CCc1cn2c3c(cc(C(=O)N[C@@H](Cc4ccccc4)[C@H](O)CNCc4cccc(C)c4)cc13)N(C)S(=O)(=O)CC2	98% (active)	5% (inactive)	5% (inactive)	96% (active)	inactive	inactive	inactive	inactive
O=C(/C=C/c1ccc(Cl)c(Cl)c1)NC1CCN(Cc2ccc(O)cc2)C1 (stereo not given)	4% (inactive)	15% (inactive)	-1% (inactive)	97% (active)	inactive	inactive	inactive	inactive
c1ccc(-c2ccc3c(Nc4ccc5[nH]ncc5c4)ccnc3c2)nc1	99% (active)	99% (active)	4% (inactive)	100% (active)	inactive	inactive	inactive	inactive
CCN(CC)C(=NCCCCCCCCN=C(/N=C(/N)Nc1ccc(Cl)cc1)N(CC)CC)/N=C(/N)Nc1ccc(Cl)cc1	94% (active)	10% (inactive)	-3% (inactive)	99% (active)	inactive	inactive	inactive	inactive
Nc1ncc(-c2ccc3nccc(-c4ccncc4)c3c2)cc1S(=O)(=O)N1CCOCC1	99% (active)	39% (inactive)	-1% (inactive)	100% (active)	inactive	inactive	inactive	inactive
c1cn(CCCNc2ncc(-c3ccsc3)c(-c3nccs3)n2)cn1	51% (active)	-11% (inactive)	-4% (inactive)	94% (active)	inactive	inactive	inactive	inactive
O=c1cc(NC[C@H]2CCC[C@@H]2NCc2cc(Br)cc(Br)c2)[nH]c2ccccc12	45% (inactive)	21% (inactive)	2% (inactive)	101% (active)	inactive	inactive	inactive	inactive
OC(CNc1ccnc(Nc2ccccc2)n1)c1cccc(C(F)(F)F)c1 (stereo not given)	61% (active)	16% (inactive)	-2% (inactive)	100% (active)	inactive	inactive	inactive	inactive
Cc1cc(-c2ccc3c(c2)CCN(CCCOc2ccc4c(c2)CCN4C(=O)/C=C/c2ccccc2Cl)CC3)no1	50% (active)	52% (active)	1% (inactive)	88% (active)	inactive	inactive	inactive	inactive
Cc1nc(-c2nc(NCCc3c(C)noc3C)ncc2-c2ccsc2)sc1C	85% (active)	12% (inactive)	-2% (inactive)	87% (active)	inactive	inactive	inactive	inactive
CC1CN(Cc2ccc(-c3ccc(-c4nc5ccccc5[nH]4)cc3)cc2)CC(C)O1 (stereo not given)	96% (active)	48% (inactive)	3% (inactive)	98% (active)	inactive	inactive	inactive	inactive
CCOC(=O)C1=C(C)NC(Cn2ccnc2)=C(C(=O)OCC)C1c1ccc(C(C)(C)C)cc1 (stereo not given)	33% (inactive)	8% (inactive)	-10% (inactive)	100% (active)	inactive	inactive	inactive	inactive
COc1cccc2c(NN=Cc3ccccc3Cl)cc(C)nc12	100% (active)	22% (inactive)	-2% (inactive)	102% (active)	inactive	inactive	inactive	inactive
Cn1cc(CN2CCC(OC(c3ccccc3)c3ccc(Cl)cc3)CC2)cn1 (stereo not given)	61% (active)	39% (inactive)	5% (inactive)	94% (active)	inactive	inactive	inactive	inactive
O=C(Nc1ccc(Cn2ncc(N3CCCNCC3)c(Cl)c2=O)cc1)Nc1cc(Cl)cc(Cl)c1	17% (inactive)	3% (inactive)	3% (inactive)	91% (active)	inactive	inactive	inactive	inactive
CCCCCC(C)c1cc(O)c2c(c1)OC(C)(C)C=C2C1=CCN(Cc2ccccc2)CC1 (stereo not given)	96% (active)	13% (inactive)	-5% (inactive)	96% (active)	inactive	inactive	inactive	inactive
Cc1ccc(NC(=O)Nc2ccc(Cl)c(C(F)(F)F)c2)cc1-c1ccc(C(=O)Nc2ccncc2)cc1	99% (active)	77% (active)	3% (inactive)	99% (active)	inactive	inactive	inactive	inactive
CCOC(=O)c1ccc(NC(=O)Nc2ccc(-c3cccc(-c4nc5ccccc5[nH]4)c3)cc2)cc1	99% (active)	94% (active)	-4% (inactive)	101% (active)	inactive	inactive	inactive	inactive
O=C(N[C@@H]1C[C@H]1c1ccccc1)N(CCCn1ccnc1)Cc1csc(-c2ccc(CNCc3ccccc3)cc2)n1	20% (inactive)	6% (inactive)	2% (inactive)	96% (active)	inactive	inactive	inactive	inactive
Cn1cncc1-c1ccc2ncnc(Nc3ccc(OCc4ccccc4)cc3)c2c1	99% (active)	4% (inactive)	1% (inactive)	101% (active)	inactive	inactive	inactive	inactive
